High-throughput results (PubChem)
This is a sample that favours compounds with a hit; in the whole collection about 3.5% have one here.
GDH-TPI counter-1 – inhibits GDH-TPI coupling enzymes, artifact for Mtb FBA screen | GDH-TPI coupled enzyme counterscreen, NADH absorbance | AID 588335 | hit rate 1.2% among 360,000 | inhibition, % at 4.8 µM; in the data active = inhibition above about 30%;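 note: 0% = DMSO wells and 100% = wells lacking the enzyme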
Mtb hypoxia inh – inhibitors of hypoxia-regulated fluorescent reporter in Mycobacterium tuberculosis. M. tuberculosis hypoxia-regulated fluorescent reporter, fluorescence. hit rate 0.1% among 300,000. AID 1159583. fluorescence inhibition, % (no concentration beside the values); in the data active = fluorescence inhibition mostly above about 23%, no sharp cut-off; inactive = mostly below about 17%
Mtb UGM inh – inhibitors of M. tuberculosis UDP-galactopyranose mutase | purified UGM, fluorescence polarization probe displacement | hit rate 0.06% among 320,000 | inhibition, % at 10 µM | AID 504406; in the data active = inhibition above about 10%, passing the limit was not always enough
FadD28 binding – M. tuberculosis FadD28 bisubstrate binding inhibition; FadD28 bisubstrate probe binding, fluorescence polarization; inhibition, % at 12.5 µM; hit rate 0.22% among 360,000; AID 588549; in the data active = inhibition above about 8.5%, passing the limit was not always enough
Rv3671c inh – inhibits the M. tuberculosis serine protease Rv3671c. P9WHR9. inhibition, % at 5.96 µM. AID 2606. hit rate 0.048% among 320,000; in the data active = inhibition above about 38%;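 note: extracellular domain of Rv3671c used as enzyme; 0% = enzyme with DMSO and 100% = no enzyme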
FBA Mtb inh – inhibits M. tuberculosis FBA enzyme; hit rate 2.3% among 360,000; inhibition, % at 1 µM; AID 588726; P9WQA3; purified M. tuberculosis FBA, fluorescence read-out;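 note: 0% = vehicle and 100% = reference inhibitor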
Target sequence (P9WQA3 whole entry, looked up): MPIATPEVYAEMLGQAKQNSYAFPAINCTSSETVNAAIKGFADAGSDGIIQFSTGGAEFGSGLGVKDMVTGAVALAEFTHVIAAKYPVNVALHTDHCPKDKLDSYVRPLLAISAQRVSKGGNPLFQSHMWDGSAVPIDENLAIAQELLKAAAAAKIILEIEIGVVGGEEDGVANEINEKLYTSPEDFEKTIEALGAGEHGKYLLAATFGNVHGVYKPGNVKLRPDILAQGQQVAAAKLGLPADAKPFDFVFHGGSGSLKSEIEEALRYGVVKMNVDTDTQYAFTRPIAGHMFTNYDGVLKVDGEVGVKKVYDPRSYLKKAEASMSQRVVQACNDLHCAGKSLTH
Mtb FBA confirm – Mtb FBA inhibition, confirmed. inhibition, % at 1 µM. purified M. tuberculosis FBA, fluorescence read-out. hit rate 78% among 5,600. shares compounds with FBA Mtb inh;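 note: 0% = vehicle wells and 100% = reference inhibitor wells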
GDH-TPI counter-2 – GDH-TPI inhibition counter-screen for FBA inhibitors; hit rate 81% among 5,600; inhibition, % at 1 µM; GDH-TPI coupled enzyme counterscreen, fluorescence; shares compounds with FBA Mtb inh; in the data active = inhibition above about 10%
GDH-TPI DR – counter-screen for M. tuberculosis FBA inhibitors: GDH-TPI dose response | GDH-TPI coupled enzyme assay, fluorescence, artifact counterscreen | IC50, µM | hit rate 79% among 170 | shares compounds with FBA Mtb inh; call rule not given here
Active calls of the source: *; u = inconclusive; x = not tested or not shown; + = active, no number. Cut-off read from the data, not from the text of the source, unless noted: active = inhibition above about 27%; inactive = the rest.

SMILES	GDH-TPI counter-1	Mtb hypoxia inh	Mtb UGM inh	FadD28 binding	Rv3671c inh	FBA Mtb inh	Mtb FBA confirm	GDH-TPI counter-2	others
Cc1c(O)ccc2c(CC(=O)N[C@@H](Cc3ccc(O)cc3)C(=O)O)cc(=O)oc12	21	-1	3	-3	x	94*	15	2	GDH-TPI DR=1.8*
COc1cc(OC)cc(-c2c(-c3ccc(F)cc3)c3cc(-c4ccc5[nH]ccc5c4)ccc3n2C)c1	25	9	-2	-3	-8	49*	-4	-5
CCOC(=O)CCc1c(C)c2ccc(OC3CCCCC3=O)cc2oc1=O (centres undefined)	5	12	1	-1	-8	109*	151*	132*
Cc1ccc(CNC(=O)CN(C(=O)C2(C)CC(=O)N=C3C=CC=CN32)c2ccccc2F)cc1 (centres undefined)	3	-9	0	-5	-11	82*	77*	53*
COc1ccc(-n2c(N)c(C(=O)NCc3ccco3)c3nc4ccccc4nc32)c(OC)c1	4	7	-1	-5	-55	60*	-1	-5
Cc1ccccc1NC(=O)NNC(=O)c1ccc2ccccc2c1O	13	0	-3	x	20	31*	55*	36*
Nc1nc(-c2ccccc2)c(-c2ccccc2)o1	-3	x	0	0	3	5	x	x
COc1cc(OC)cc(-c2c(C#Cc3ccsc3)c3cc(-c4cccc5[nH]ccc45)ccc3n2C)c1	20	6	1	-3	-5	21	x	x
CCCC(O)(c1ccc(Cl)cc1)C(CN1CCOCC1)c1ccc(Cl)cc1 (centres undefined)	3	4	0	-1	4	30*	97*	70*
Cc1nnc(NC(=O)c2sc3nc(-c4cccs4)cc(C(F)(F)F)c3c2N)s1	43*	x	2	9.4*	-2	33*	5	2
N#C/C(=C/c1ccc(Br)o1)C(N)=S	x	x	0	x	-3	x	x	x
O=C(NCc1ccccc1)[C@]1(C(F)(F)F)CC(CCc2ccccc2)CCCO1 (some centres undefined)	x	0	x	x	x	x	x	x
C/C(C=NNC(=O)c1sc(N)nc1C)=C\c1ccccc1	x	-3	x	x	x	x	x	x
Cc1c(Cc2ccccc2)c(=O)oc2cc(OC(C)C(=O)NCC3CCC(C(=O)O)CC3)c(Cl)cc12 (centres undefined)	28	x	0	-1	-8	34*	+	190*
O=C(N/N=C/c1cccnc1)c1cc(-c2cccs2)nc2ccccc12	16	x	2	-7	-10	56*	51*	50*
C[C@]12c3[nH]c4cc(-c5ccco5)ccc4c3CCN1C(=O)[C@@H](CC(=O)NCCN1CCOCC1)C[C@@H]2C(=O)N1CCCCC1	13	-8	x	-5	x	35*	-3	-5
COC(=O)c1cc(C)nc(N)c1C#N	3	x	1	-1	-3	108*	128*	82*
C=CCOc1ccc2c(CC)cc(=O)oc2c1C	7	5	-1	-3	-11	41*	+	164*
Cc1cc(N=Cc2c(O)n(-c3cccc(Cl)c3)c(=O)c3ccccc23)no1	19	-6	1	-3	-15	57*	106*	83*
COc1cc([N+](=O)[O-])cc(C=NNC(=O)Cn2nccc2C)c1O	x	11	x	x	x	x	x	x
COc1cc2c(N3CCOCC3)cc(O)c(CC(=O)Nc3ccccc3)c2cc1OC	3	x	-2	0	-1	31*	6	-4
CCCCNC(=O)c1sc(=S)n2c1[nH]c(=O)c1ccc(C(=O)NCCc3ccc(OC)c(OC)c3)cc12	10	-7	4	0	-6	2	x	x
COc1cc2cc(CN(C(=O)NC3CCCCC3)C3CCCC3)c(=O)[nH]c2cc1OC	23	10	0	-1	-3	4	x	x
[O-][n+]1nc2ccccc2c2ccccc21	13	0	x	0	x	37*	88*	78*
COc1ccc(/C=N/NC(=O)CN(Cc2ccccc2)S(=O)(=O)c2ccc3c(c2)OCCO3)cc1	2	x	-1	-2	-19	0	x	x
SMILES	GDH-TPI counter-1	Mtb hypoxia inh	Mtb UGM inh	FadD28 binding	Rv3671c inh	FBA Mtb inh	Mtb FBA confirm	GDH-TPI counter-2	others
CC1CC(=O)NN=C1c1cccs1 (centres undefined)	9	6	-1	-3	-6	-2	x	x
CN(C)CCCN(Cc1cc2cc3c(cc2[nH]c1=O)OCO3)C(=S)NCc1ccco1	8	-5	-2	-5	8	27*	+	+
NC(=S)NN=C1CC(c2ccc3c(c2)OCCCO3)Oc2ccc(F)cc21 (centres undefined)	x	12	x	x	x	x	x	x
COC(=O)c1nn(-c2ccccc2)c(Cl)c1C=NO	x	14	x	x	x	x	x	x
CC1CCC(N2CCN(S(C)(=O)=O)CC2)CC1 (centres undefined)	6	12	1	0	2	56*	110*	102*
CCOc1ccc(C=NNC(=O)C(C)N(c2ccc(OC)cc2)S(C)(=O)=O)cc1 (centres undefined)	x	4	x	x	x	x	x	x
Nc1nnnn1N=Cc1ccccc1OCc1ccc(Cl)cc1Cl	x	6	x	x	x	x	x	x
Nc1ccc2c(c1)[nH]c(=O)c1cc(N)ccc12	0	x	x	u	x	32*	23	18*
CC1(C)NC(=O)N(CC(O)COc2ccc(-c3ccccc3)cc2)C1=O (centres undefined)	2	x	-1	-2	-2	-1	x	x
CC(C)(C)c1nnc(NN=Cc2ccc(Br)cc2)n(N)c1=O	x	6	x	x	x	x	x	x
O=C(NCc1ccco1)c1ccc(S(=O)(=O)N2CCOCC2)cc1	1	4	-2	-3	0	2	x	x
O=C(NCc1ccco1)c1ccc2c(c1)N(Cc1ccc(Cl)cc1)CCS2	0	1	1	2	0	22	x	x
Cc1ccc(N2NC(=O)/C(=C/c3ccc(-c4ccc(Cl)c(C(=O)O)c4)o3)C2=O)cc1	5	7	3	0	-1	-2	x	x
C(/C=C/c1ccccc1)=NNc1ccc2nncn2n1	x	11	x	x	x	x	x	x
Cc1ccc2[nH]c(-c3cccc(F)c3)cc(=O)c2c1	15	4	-2	-1	-10	11	x	x
O=C(NCc1nc2ccccc2[nH]1)C1=CC(c2ccc(Br)cc2)CC(OCCCCO)O1 (centres undefined)	x	-6	x	x	x	x	x	x
CC(C)CC(COc1ccccc1)N1CCN(CCc2ccccc2)CCC1=O (centres undefined)	x	-5	x	x	x	x	x	x
O=C(Nc1ccc(N2CCOCC2)cc1)C1CCN(S(=O)(=O)c2ccccc2F)CC1	3	-3	0	-4	3	37*	26	19*
NC(=O)C1CCCN(C(=O)Nc2cccc3ccccc23)C1 (centres undefined)	-3	x	3	0	-1	40*	60*	46*
O=C(COc1cc2oc(=O)c3c(c2cc1Cl)CCC3)NCCCN1CCCC1=O	19	2	1	0	7	4	x	x
NS(=O)(=O)OCC1CCCCC1	4	3	-1	-2	-3	-2	x	x
